PubChem BioAssay (NCI)
This is part of a sample that, as a whole, favours compounds with a hit. Of some 83,000 tested, about 20% had one in any assay.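 Compound tested at a single concentration for 48 hours in 96-well plates; a percent growth value below 10 was scored as active.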 The source made the active and inactive calls.

Assays:
Assay in all cases: NCI-60 one-dose screen, 48 h (100 = growth as untreated, 0 = no growth, -100 = all killed)
Details in all cases: 10 µM
[1] = system: HT29 colon
[2] = system: SNB-75 CNS
[3] = system: SNB-19 CNS
[4] = system: U251 CNS
[5] = system: PC-3 prostate
[6] = system: SK-MEL-5 melanoma
[7] = system: UACC-62 melanoma
[8] = system: LOX IMVI melanoma
[9] = system: SK-MEL-28 melanoma
[10] = system: SK-MEL-2 melanoma

Measured: growth

COc1ccc2c(c1)C(=O)c1c-2c(OCCN(C)C)nc2ccccc12
active: [8] -41.8%
inactive: [1] 12.2% | [2] 47.2% | [3] 42.9% | [4] 21.1% | [5] 47.2% | [6] 37.4% | [7] 52.4% | [9] 64.9% | [10] 16.5%

S=c1[nH]ccn1-c1c(Cl)cccc1Cl
inactive: [1] 105% | [2] 102% | [3] 90.9% | [4] 104% | [5] 106% | [6] 106% | [7] 97.3% | [8] 99% | [9] 101% | [10] 140%

Cc1cc2c(C)c3cc(C)c(N)cc3nc2cc1N
active: [1] -25.5% | [5] 7.77% | [8] 4.46% | [10] -18.1%
inactive: [2] 21.8% | [3] 18.3% | [4] 14.9% | [6] 19.8% | [7] 24.2% | [9] 38.9%

COc1cc(-c2nnc(-c3c(-c4ccc(F)cc4)nc4ccccn34)o2)cc(OC)c1OC
active: [2] 2.43%
inactive: [1] 84.3% | [3] 78.4% | [4] 59.5% | [5] 90.7% | [6] 63.3% | [7] 89.9% | [8] 69.7% | [9] 87.5% | [10] 106%

CCCC#CCN(CC)CC
inactive: [1] 104% | [2] 97.1% | [3] 100% | [4] 91.2% | [5] 86% | [6] 104% | [7] 99.1% | [8] 102% | [9] 108% | [10] 114%

COc1cc(/C=C2\Oc3cc(OCC(=O)c4ccccc4)ccc3C2=O)cc(OC)c1OC
inactive: [1] 112% | [2] 104% | [3] 118% | [4] 90.1% | [5] 85.2% | [6] 98.7% | [7] 96.7% | [8] 98.5% | [9] 108% | [10] 122%

O=C(O)CN1C(=O)c2cccc3cccc(c23)C1=O
inactive: [1] 100% | [2] 89.4% | [3] 99.2% | [4] 97.4% | [5] 104% | [6] 106% | [7] 100% | [8] 98.6% | [9] 109% | [10] 111%

CCN(CC)CCC(=O)Nc1cccc2c1C(=O)c1c(c(O)c3ccccc3c1O)C2=O
inactive: [1] 57.5% | [2] 38% | [3] 77.3% | [4] 64.6% | [5] 45.4% | [6] 47.6% | [7] 79.6% | [8] 40.6% | [9] 34% | [10] 112%

CCN(CC)CCSCCCNc1c2ccc(Cl)cc2nc2ccc(OC)cc12
active: [1] -58.1% | [2] -97.8% | [3] -38.4% | [4] -70.6% | [5] -30.3% | [6] -99.1% | [7] -72.9% | [8] -80% | [9] -67% | [10] -77.5%

COc1cc2cc3c(nc2cc1OC)CCN3Cc1ccc(NC(=O)Nc2cc(C(F)(F)F)cc(C(F)(F)F)c2)cc1
inactive: [1] 76.7% | [2] 69.1% | [3] 71.9% | [4] 64.1% | [5] 39.6% | [6] 89.9% | [7] 80.7% | [8] 75.4% | [9] 98.5% | [10] 80.2%

CC1CC(=O)OC(C)C1 (stereo not given)
inactive: [1] 112% | [2] 78.9% | [3] 116% | [4] 101% | [5] 101% | [6] 100% | [7] 114% | [8] 102% | [9] 102% | [10] 90.1%

C[C@@H]1C=C2C(=O)O[C@@H]3CC[C@H](C1)[C@]23O
inactive: [1] 73.8% | [2] 69.3% | [3] 105% | [4] 87.6% | [5] 87.2% | [6] 92.8% | [7] 91.6% | [8] 55.1% | [9] 88.1% | [10] 97.3%

CCn1cc(C(=O)O)c(=O)c2cnc(N3CCCC3)nc21
inactive: [1] 111% | [2] 88.1% | [3] 105% | [4] 103% | [5] 102% | [6] 102% | [7] 108% | [8] 99.3% | [9] 113% | [10] 97.7%

Cc1ccc2oc3nc(C)c(C(=O)NCc4ccccc4)cc3c(=O)c2c1
inactive: [1] 95% | [2] 88% | [3] 83.2% | [4] 79% | [5] 93.5% | [6] 76.9% | [7] 25.6% | [8] 68.8% | [9] 78.1%
active: [10] 8.63%

Nc1c(C(=O)Nc2ccccc2)sc2nc3c(cc12)C(O)CCC3 (stereo not given)
inactive: [2] 36.6% | [3] 58.6% | [4] 23.9% | [5] 31.8% | [6] 42.4% | [7] 55.4% | [8] 47.5% | [9] 62.6% | [10] 37.8%
active: [1] 6.61%

Clc1ccc(/C=C2\CCCC3=C2N=C2SC=NN2C3c2ccc(Cl)cc2)cc1 (stereo not given)
inactive: [1] 60.7% | [2] 93.2% | [3] 96.5% | [4] 84.6% | [5] 96.3% | [6] 101% | [7] 80.2% | [8] 55.1% | [9] 98.4% | [10] 113%

COc1ccc(-c2nnc(-c3c(-c4ccccc4)nc4ncccn34)o2)cc1OC
inactive: [1] 102% | [2] 74.1% | [3] 100% | [4] 101% | [5] 97.9% | [6] 95.4% | [7] 102% | [8] 102% | [9] 112% | [10] 96.3%

N#CCCN1C/C(=C/c2ccccc2)C(=O)/C(=C/c2ccccc2)C1
active: [1] -48.5% | [4] -0.696% | [7] 0.851% | [8] -65.5%
inactive: [2] 62.1% | [3] 68% | [5] 41.1% | [6] 29% | [9] 54.2% | [10] 62.3%

CCN(CC)CCCC(C)Nc1ccc2ccc(Cl)cc2n1 (stereo not given)
inactive: [1] 86.1% | [2] 77% | [3] 104% | [4] 92.7% | [5] 90.5% | [6] 97.7% | [7] 103% | [8] 95% | [9] 106% | [10] 117%

CC[C@H](C)C(=O)O[C@H]1CCC=C2C=C[C@H](C)C(CCC3C[C@@H](O)CC(=O)O3)[C@H]21 (stereo not given in full)
inactive: [1] 92.3% | [2] 32.2% | [3] 56.2% | [4] 16.8% | [5] 31.1% | [6] 60% | [7] 29.6% | [8] 11.6% | [9] 78.4% | [10] 19.5%

Nc1nc(N=Nc2ccc(O)cc2)cc(=O)[nH]1
inactive: [1] 123% | [2] 119% | [3] 99.5% | [4] 93.6% | [5] 104% | [6] 96.6% | [7] 101% | [8] 93.7% | [9] 106% | [10] 144%

Nc1c(C(=O)Nc2ccccc2)sc2nc3c(cc12)CCCC3
inactive: [1] 10.1% | [2] 20.6% | [3] 64% | [4] 21.7% | [5] 25.4% | [6] 31.8% | [7] 47.8% | [8] 53.3% | [9] 56% | [10] 51.5%

C[C@]12CC[C@@H]3c4ccc(O)cc4C[C@@H](O)[C@H]3[C@@H]1CC[C@@H]2O
inactive: [1] 102% | [2] 87.8% | [3] 108% | [4] 96.1% | [5] 90.2% | [6] 96% | [7] 97.1% | [8] 97.3% | [9] 117% | [10] 110%

CCCCC(CCCCCC(CCCC)NCc1ccc2c(c1)OCO2)NCc1ccc2c(c1)OCO2 (stereo not given)
active: [1] -100% | [2] -100% | [3] -100% | [4] -95.3% | [5] -100% | [6] -100% | [7] -95.4% | [8] -96.8% | [9] -100% | [10] -87.2%

CC(C)N(CCNc1nc(C(Cl)(Cl)Cl)nc2cc(Cl)ccc12)C(C)C
active: [1] -32.9% | [2] 8.33% | [4] -61.5% | [5] -5.1% | [6] -97% | [7] -62.2% | [8] -80.2% | [9] -80.9% | [10] -60%
inactive: [3] 22.9%

CC(=O)c1nc2ccccc2n1CCNC(N)=O
inactive: [1] 35.9% | [2] 24% | [3] 91.7% | [4] 69.8% | [5] 72% | [6] 82.7% | [7] 86.6% | [8] 62.4% | [9] 89.6% | [10] 84%

Clc1ccc2c(NCCCNc3nccc(Nc4ccc(Br)cc4)n3)ccnc2c1
active: [1] -80.3% | [2] -93.9% | [3] -8.34% | [4] -98.3% | [5] -33.4% | [6] -100% | [7] -87.9% | [8] -85.8% | [9] -97.2% | [10] -96.7%
